Results as given in PubChem BioAssay (NCATS).
Results filed as inconclusive are left out. Activity calls are given as the source filed them. Calls follow the shape of the dose curve; as a rule, active = well fitted curve in the direction sought with a large enough effect; inconclusive = small, poorly fitted or top-dose-only effect, or another doubt; inactive = no such curve, though single readings can be large; an effect the other way counts as inactive or inconclusive.

Assays:
[1] = target: N-terminal Xaa-Pro-Lys N-methyltransferase 1 (Homo sapiens) (UniProt Q9BV86); assay: Confirmatory qHTS for Inhibitors of N-terminal methyltransferase 1 (NTMT1): MTaseGlo Assay (AID 1645874);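 also: luminescence from SAH made as NTMT1 methylates SPKRIA peptide using SAM; series mostly up to about 100 µM; 0% = DMSO control and -100% = no-enzyme control; nearly all actives have a fitted effect of over 65% in size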
Chain of N-terminal Xaa-Pro-Lys N-methyltransferase 1 (Homo sapiens) (Q9BV86 whole entry, looked up): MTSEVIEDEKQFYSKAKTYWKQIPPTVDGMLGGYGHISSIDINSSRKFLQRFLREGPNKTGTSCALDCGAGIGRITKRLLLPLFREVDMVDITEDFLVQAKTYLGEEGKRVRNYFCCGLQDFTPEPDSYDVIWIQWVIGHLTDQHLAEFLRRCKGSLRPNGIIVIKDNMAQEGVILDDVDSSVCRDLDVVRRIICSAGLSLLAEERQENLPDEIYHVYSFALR
In short: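 Room-temperature NTMT1 reaction, 30 min, with 100 uM SAM and 1 uM SPKRIA substrate; enzyme 125 nM. Read-out: MTase-Glo luminescence, normalized to no-enzyme and DMSO controls.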

[2] = target: Glutathione peroxidase 1 (Homo sapiens) (UniProt P07203); assay: Primary qHTS Assay for Inhibitors of Recombinant Selenoprotein Glutathione Peroxidase 1 (GPX1) (AID 1845191); also: nearly all actives have a fitted effect of over 65% in size
Chain of Glutathione peroxidase 1 (Homo sapiens) (P07203 whole entry, looked up): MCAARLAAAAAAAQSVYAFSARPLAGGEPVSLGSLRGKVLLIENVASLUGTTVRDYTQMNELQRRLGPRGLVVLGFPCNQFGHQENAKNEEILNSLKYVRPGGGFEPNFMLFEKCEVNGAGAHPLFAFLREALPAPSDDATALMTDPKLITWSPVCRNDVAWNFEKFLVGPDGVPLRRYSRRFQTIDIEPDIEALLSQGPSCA
In short: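 GR-coupled readout: NADPH consumption tracked by fluorescence, ex 340/em 450 nm, at t=0 and after 15 min at RT. Final mix 10 nM GPX1, 1 mM GSH, 0.5 mM CHP, 0.5 mM NADPH, 100 nM GR, 0.01% BSA, following 30 min enzyme–compound preincubation.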

[3] = target: Rap guanine nucleotide exchange factor 3 (Homo sapiens) (UniProt O95398); assay: Confirmatory qHTS for antagonist of cAMP-regulated guanine nucleotide exchange factor 3 (EPAC1) (AID 1645880); also: nearly all actives have a fitted effect of over 55% in size; also: potency is read from the fitted curve at half-maximal effect
Chain of Rap guanine nucleotide exchange factor 3 (Homo sapiens) (O95398 whole entry, looked up): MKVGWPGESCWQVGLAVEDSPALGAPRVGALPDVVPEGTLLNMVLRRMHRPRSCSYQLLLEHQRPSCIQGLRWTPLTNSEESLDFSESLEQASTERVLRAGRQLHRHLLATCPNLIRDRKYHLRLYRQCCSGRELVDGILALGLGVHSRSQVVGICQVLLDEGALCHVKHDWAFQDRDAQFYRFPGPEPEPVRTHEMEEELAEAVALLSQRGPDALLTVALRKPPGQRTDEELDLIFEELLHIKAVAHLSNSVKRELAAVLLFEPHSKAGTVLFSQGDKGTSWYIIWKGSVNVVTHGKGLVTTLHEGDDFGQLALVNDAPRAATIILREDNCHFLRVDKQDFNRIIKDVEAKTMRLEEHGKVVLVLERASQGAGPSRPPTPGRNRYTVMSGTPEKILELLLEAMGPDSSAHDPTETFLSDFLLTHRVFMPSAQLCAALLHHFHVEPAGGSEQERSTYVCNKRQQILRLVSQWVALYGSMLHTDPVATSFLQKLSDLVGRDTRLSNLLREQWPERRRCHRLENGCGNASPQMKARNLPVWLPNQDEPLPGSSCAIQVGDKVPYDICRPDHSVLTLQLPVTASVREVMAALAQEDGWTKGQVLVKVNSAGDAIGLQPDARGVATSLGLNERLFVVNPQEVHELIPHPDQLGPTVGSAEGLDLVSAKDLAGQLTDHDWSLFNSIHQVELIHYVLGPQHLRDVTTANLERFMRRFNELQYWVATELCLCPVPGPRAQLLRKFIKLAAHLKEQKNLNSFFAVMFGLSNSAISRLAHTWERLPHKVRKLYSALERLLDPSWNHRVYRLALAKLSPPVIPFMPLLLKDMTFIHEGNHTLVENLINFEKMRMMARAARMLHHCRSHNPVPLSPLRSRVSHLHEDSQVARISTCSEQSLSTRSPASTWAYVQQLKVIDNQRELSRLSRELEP
In short: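 Released BODIPY-GDP fluoresces less than Rap1-bound BODIPY-GDP; the signal is followed at 480/540 nm at 5-min intervals over 30 min, after 5 min at room temperature. Reactions contain 100 nM EPAC1, 250 nM RAP1B-BODIPY-GDP and 50 uM GDP; results are normalized to ATA and DMSO.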

[4] = target: Rap guanine nucleotide exchange factor 3 (Homo sapiens) (UniProt O95398); assay: Confirmatory qHTS for agonist of cAMP-regulated guanine nucleotide exchange factor 3 (EPAC1) (AID 1645881); also: nearly all actives have a fitted effect of over 75% in size; also: potency is read from the fitted curve at half-maximal effect;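 as to activation: EPAC1 catalysed release of BODIPY-GDP from Rap1B seen as fluorescence loss; 100% = effect of cAMP agonist control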
[5] = target: Rap guanine nucleotide exchange factor 4 (Homo sapiens) (UniProt Q8WZA2); assay: Confirmatory qHTS for agonist of cAMP-regulated guanine nucleotide exchange factor 4 (EPAC2) (AID 1645884);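 also: nucleotide exchange releases bodipy-GDP from Rap1 and this lowers its fluorescence; nearly all actives have a fitted effect of over 65% in size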; also: potency is read from the fitted curve at half-maximal effect; as to activation: % is scaled to controls: 0 for no effect and ±100 for the full control effect
Chain of Rap guanine nucleotide exchange factor 4 (Homo sapiens) (Q8WZA2 whole entry, looked up): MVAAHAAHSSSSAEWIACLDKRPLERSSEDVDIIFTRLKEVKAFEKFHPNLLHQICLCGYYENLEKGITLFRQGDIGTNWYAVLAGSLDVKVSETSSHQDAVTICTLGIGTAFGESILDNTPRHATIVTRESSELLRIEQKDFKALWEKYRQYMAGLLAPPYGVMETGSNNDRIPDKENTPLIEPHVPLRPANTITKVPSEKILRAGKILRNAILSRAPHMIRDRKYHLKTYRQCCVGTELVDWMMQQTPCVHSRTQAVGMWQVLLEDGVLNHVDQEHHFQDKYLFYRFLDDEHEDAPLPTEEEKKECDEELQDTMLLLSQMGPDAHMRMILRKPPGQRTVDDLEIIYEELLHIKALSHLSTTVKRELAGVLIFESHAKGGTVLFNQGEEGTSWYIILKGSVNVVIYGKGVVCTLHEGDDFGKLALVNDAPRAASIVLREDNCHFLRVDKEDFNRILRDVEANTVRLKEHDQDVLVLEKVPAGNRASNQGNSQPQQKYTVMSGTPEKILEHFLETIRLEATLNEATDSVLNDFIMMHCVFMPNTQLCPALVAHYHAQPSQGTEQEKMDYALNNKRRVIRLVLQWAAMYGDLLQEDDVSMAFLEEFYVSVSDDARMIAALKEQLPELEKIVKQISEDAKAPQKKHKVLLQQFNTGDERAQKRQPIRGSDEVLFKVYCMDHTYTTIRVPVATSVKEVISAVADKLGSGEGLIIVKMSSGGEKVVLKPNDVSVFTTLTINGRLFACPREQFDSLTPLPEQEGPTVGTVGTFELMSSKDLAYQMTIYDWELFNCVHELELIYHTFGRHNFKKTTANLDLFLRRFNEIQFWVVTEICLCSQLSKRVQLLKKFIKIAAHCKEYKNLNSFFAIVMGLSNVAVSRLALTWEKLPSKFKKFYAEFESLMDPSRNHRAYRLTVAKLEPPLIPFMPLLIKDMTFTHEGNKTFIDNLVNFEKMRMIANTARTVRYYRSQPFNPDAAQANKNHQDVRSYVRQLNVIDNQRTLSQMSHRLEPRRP

[6] = target: Rap guanine nucleotide exchange factor 4 (Homo sapiens) (UniProt Q8WZA2); assay: Confirmatory qHTS for antagonist of cAMP-regulated guanine nucleotide exchange factor 4 (EPAC2) (AID 1645885); also: nearly all actives have a fitted effect of over 25% in size; also: potency is read from the fitted curve at half-maximal effect; as to activity change, negative = inhibition: % is scaled to controls: 0 for no effect and ±100 for the full control effect
[7] = target: Rap guanine nucleotide exchange factor 3 (Homo sapiens) (UniProt O95398); assay: Counterscreen qHTS for antagonist of cAMP-regulated guanine nucleotide exchange factor 3 (EPAC1) (AID 1645888); also: % of control where 0% means no effect
In short: (§1)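 Rap1B–BODIPY-GDP (250 nM) with 50 uM GDP; compounds pin-transferred to 9.74 nM–152 uM final (activator) or from 7.32 nM upwards (inhibitor). Fluorescence Ex/Em 480/540 nm read at 5 and 30 min, then after adding cAMP or buffer, at room temperature.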

[8] = target: Rap guanine nucleotide exchange factor 3 (Homo sapiens) (UniProt O95398); assay: Counterscreen qHTS for agonist of cAMP-regulated guanine nucleotide exchange factor 3 (EPAC1) (AID 1645889); also: nearly all actives have a fitted effect of over 40% in size; also: potency is read from the fitted curve at half-maximal effect; as to activation: % of control where 0% means no effect
In short: as §1

CCOc1ccc(CN(CCc2ccc3c(c2)OCO3)Cc2cccc(Br)c2)cc1
inactive: outcome [1]

c1cc2c(cc1C1OC[C@@H]3C(c4ccc5c(c4)OCO5)OC[C@H]13)OCO2 (stereo partly specified)
inactive: Potency [2]

CCCSc1nc2ccccc2c(=O)n1-c1ccccc1OC
inactive: Potency [3] | Potency [4] | Potency [5] | activity change, negative = inhibition [6] 34.1% [at 12.7 µM] | outcome [7]

COc1ccc(OC)c(N2C(=O)NC(=O)/C(=C/c3ccc([N+](=O)[O-])s3)C2=O)c1
active: Potency [3] 7.94 µM
inactive: Potency [4] | activation [5] 2.06% [at 17.1 µM, percent relative to cAMP agonist control] | activity change, negative = inhibition [6] -32.4% [at 12.7 µM] | activity change, negative = inhibition [7] 10.9% [at 30.8 µM] | activation [8] 21.8% [at 30.8 µM]

COc1ccc(-n2c(O)c(/C=C/C=Nc3ccccc3)c(=O)[nH]c2=O)cc1
active: Potency [4] 100 µM | Potency [5] 89.1 µM | Potency [6] 16.9 µM | Potency [8] 35.5 µM
inactive: Potency [3] | outcome [7]

CCOC(=O)[C@]12Cc3cc(Cl)ccc3[C@H]1N(C1CCCCC1)C(=O)c1ccccc12
inactive: Potency [3] | Potency [4] | Potency [5] | Potency [6] | outcome [7]

CC[C@@H]1c2ccccc2[C@@H]2CC[C@H]1N2c1ccccc1
inactive: Potency [3] | Potency [4] | activation [5] 4.18% [at 17.1 µM, percent relative to cAMP agonist control] | activity change, negative = inhibition [6] -6.37% [at 12.7 µM] | activity change, negative = inhibition [7] -4.57% [at 30.8 µM] | activation [8] -4.47% [at 30.8 µM]

Cc1cccc(N2C(=O)NC(=O)/C(=C\c3cccn3-c3ccc(Cl)cc3)C2=O)c1
active: Potency [3] 47.8 µM
inactive: Potency [4] | Potency [5] | Potency [6] | outcome [7] | Potency [8]
